DT40 TDP1 no CPT: qHTS for Inhibitors of human tyrosyl-DNA phosphodiesterase 1 (TDP1): qHTS in cells in absence of CPT; DT40 Tdp1-/- hTDP1 cells, no CPT, ATP luminescence, 48 h; Potency, µM (doses to about 46.2 µM), for the others: top-dose activity change, negative = growth inhibition, most hits filed as inhibitors; actives 15% (n = 420,000); also: potency is read from the fitted curve at half-maximal effect; nearly all actives have a fitted effect of over 55% in size
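No-CPT arm: Tdp1-/-;hTDP1 DT40 cells (400/well) plus compounds, incubated ≥48 hr at 37 °C. Readout CellTiter-Glo luminescence.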
ELG1 repair inh: ELG1-dependent DNA repair inhibition; HEK293T ELG1-luciferase reporter, luminescence, 16 h; DNA damage induced by 5-fluorouridine; Potency, µM (series often up to 46.1 µM), inactives show top-dose activity change, negative = inhibition, actives largely listed as inhibitors; actives 2.3% (n = 330,000); also: potency is read from the fitted curve at half-maximal effect; nearly all actives have a fitted effect of over 55% in size
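Quantitative HTS, concentration-response format. 2,000 cells/well co-treated with 5-fluorouridine and compound, 16 hr in 5% CO2 at 37 °C; ONE-Glo luminescence read after 30 min.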
HT1080 IDH1KD tx: toxicity to HT-1080 IDH1 knockdown cells (counter line). HT-1080 IDH1 knockdown viability, ATP luminescence, 48 h. Potency, µM (top dose mostly 46.1 µM), for the others: top-dose activity, negative = toxicity, hits mostly cytotoxic. actives 2% (n = 360,000). AID 686971;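 also: potency is read from the fitted curve at half-maximal effect; 0% = DMSO wells and -100% = cell-free medium wells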
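In this qHTS, HT-1080 cells depleted of IDH1 are exposed for 48 h at 37 °C to compound titrations. Toxicity is scored from CellTiter-Glo luminescence, with DMSO as full viability and medium alone as none.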
HT1080NT lethal: kills 2HG-producing HT-1080-NT fibrosarcoma cells; HT-1080-NT fibrosarcoma viability, CellTiter-Glo ATP luminescence, 48 h; Potency, µM (doses to about 46.1 µM), inactives show top-dose activity, negative = less viability, most hits filed as cytotoxic; actives 1.6% (n = 360,000); AID 686970;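 also: NT is the 2HG producing partner of a matched IDH1 knockdown line; potency is read from the fitted curve at half-maximal effect; 0% = DMSO-treated cells and -100% = media-only wells without cells; nearly all actives have a fitted effect of over 55% in size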
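Viability by CellTiter-Glo luminescence after 48 h compound exposure at 37C of HT-1080-NT cells (750/well, RPMI, 5% FBS). % activity scaled between DMSO wells and medium-only wells, then curve-fitted and categorized by curve class.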
TDP1 cell CPT: DT40-hTDP1 cell growth loss with CPT | chicken DT40 Tdp1-/-;hTDP1 cells + 20 nM CPT, ATP luminescence, 48 h | Potency, µM (highest dose often 46.2 µM), inactives show at the highest dose activity change, negative = growth inhibition, most hits filed as inhibitors | actives 12% (n = 420,000) | AID 686979; also: potency is read from the fitted curve at half-maximal effect; nearly all actives have a fitted effect of over 55% in size
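Cell growth measured by CellTiter-Glo luminescence after a minimum 48 h, 37 C compound exposure with 20 nM CPT in Tdp1-knockout DT40 cells stably expressing hTDP1, seeded 400/well; qHTS titration format.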
IL1B secr inh: inflammasome signaling inhibition, IL-1 beta readout; THP-1 LPS/ATP IL-1B secretion, AlphaLISA, 16 h; hits give low values; activity change, % at 57.5 µM; actives 4.7% (n = 360,000); in the data active = activity change below about -50%; inconclusive = mostly about -30% to -49%
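THP-1 cells pretreated 1 hr with compounds (up to 57.5 uM final), then stimulated with LPS (250 ng/mL final) plus ATP (1.25 mM final); secreted IL-1B measured by AlphaLISA after 16 hr, decreased signal indicating inhibition.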
* marks the source's active call; other numbers are inactive results; ? = inconclusive; · = not tested or not shown; ! = a repeat was not active. A selection: hits, their analogues and other compounds. The true share with any hit is near 19%. Unless noted, calls follow the shape of the dose curve; as a rule, active = well fitted curve in the direction sought with a large enough effect; inconclusive = small, poorly fitted or top-dose-only effect, or another doubt; inactive = no such curve, though single readings can be large; an effect the other way counts as inactive or inconclusive. Unless noted, % is scaled to controls: 0 for no effect and ±100 for the full control effect.

SMILES	DT40 TDP1 no CPT	ELG1 repair inh	HT1080 IDH1KD tx	HT1080NT lethal	TDP1 cell CPT	IL1B secr inh
c1cncc(CNc2ccnc(-c3cccnc3)n2)c1	-7%	·	·	·	?	·
CC(=O)N1c2ccc(S(=O)(=O)N3CCCC(C(=O)NCc4ccccc4Cl)C3)cc2CC1C (stereo not drawn)	-11%	?	-16%	-3%	?	-55*
CC(C)CC(N)c1csc(Nc2ccc(C(F)(F)F)cn2)n1 (stereo not drawn)	6.5µM*	·	?	18µM*	12µM*	-54*
O=C(NOCc1cscn1)Nc1ccccc1	3%	·	7%	-2%	-29%	4
COC(=O)c1ccccc1NC(=S)N(Cc1ccc2c(c1)OCO2)Cc1cc2cc(C)ccc2[nH]c1=O	?	6.5µM*	-13%	0%	21µM*	-15
CS(=O)(=O)N1CCc2cc(C(=O)O)ccc21	-7%	1%	-1%	-1%	-6%	3
COc1ccccc1NS(=O)(=O)c1ccc(C(=O)NCCCN2CCCC2=O)cc1	-19%	2%	-4%	-2%	-15%	0
COc1ccc(C(=O)CN2CCN(S(=O)(=O)c3cccc([N+](=O)[O-])c3)CC2)cc1	-14%	-2%	-7%	-1%	0%	-8
COC(=O)[C@]1(Cc2ccccc2)N[C@H](CN(C)C(C)=O)[C@@H]2C(=O)N(C)C(=O)[C@@H]21	3%	?	12%	9%	1%	37
COc1cccc(NC(=O)CN(C)C(=O)c2c(C)nn(CC(C)C)c2Cl)c1	12%	1%	0%	-2%	6%	0
COc1cccc(-c2csc(N3CCN(CC(=O)NNC(=O)c4ccc(Br)cc4)CC3)n2)c1	16µM*	?	?	?	?	-24
CCOC(=O)N1CCN(C(=O)/C=C/c2cccc([N+](=O)[O-])c2)CC1	-23%	4%	0%	0%	?	48
O=C(c1ccc(S(=O)(=O)Cc2cc(F)ccc2F)c([N+](=O)[O-])c1)N1CCCC1	2.9µM*	19%	21µM*	?	3.3µM*	-108*
Cc1sc2ncnc(NCc3ccccc3)c2c1C	15µM*	?	-25%	-29%	13µM*	-68*
COC(=O)c1cc(NC(=O)Cc2ccc(OC)c(OC)c2)cc(C(=O)OC)c1	?	?	18%	11%	?	-21
O=c1cc(-c2ccc(Cl)cc2)[nH]c2ccccc12	6.5µM*	8%	-10%	-9%	4.1µM*	13
COc1ccc(NC(=O)Nc2cccs2)cc1Cl	23µM*	?	-2%	-4%	?	-52*
C=CCN1C(=O)c2ccc(C(=O)OCC(=O)Nc3ccc(S(N)(=O)=O)cc3)cc2C1=O	0%	12%	10%	8%	14%	5
COc1ccc(-n2nc(C(=O)NCC(=O)NCCCN3CCOCC3)c3ccccc3c2=O)cc1OC	-6%	7%	10%	12%	0%	4
O=C(CCN1CCOCC1)c1ccc(N2CCCCC2)cc1	4.1µM*	?	-2%	-29%	1.6µM*	-73*
CC(=O)N1CCc2cc(S(=O)(=O)NCCC(=O)NCCc3ccccc3)ccc21	?	-4%	-1%	2%	?	29
O=C(CSC1=Nc2ccccc2C2=NC(Cc3ccccc3)C(=O)N12)Nc1ccccc1F (stereo not drawn)	?	·	·	·	23µM*	·
Cc1oc(-c2ccc(F)cc2)nc1CN1CCCC(C(=O)N2CCOCC2)C1 (stereo not drawn)	-2%	14%	0%	9%	-27%	-6
Cc1ccc(-c2nc3ncccn3c2NC2CCCC2)o1	?	-13%	0%	5%	-8%	3
CCOc1ccc(C(CC(=O)O)NS(=O)(=O)c2ccc(C)cc2)cc1OC (stereo not drawn)	?	10%	9%	13%	21µM*	30
SMILES	DT40 TDP1 no CPT	ELG1 repair inh	HT1080 IDH1KD tx	HT1080NT lethal	TDP1 cell CPT	IL1B secr inh
CCCCn1c(=O)c2oc3ccccc3c2n(Cc2ccc(C)cc2)c1=O	?	·	·	·	-4%	·
N#CC1(NC(=O)COc2ccccc2[N+](=O)[O-])CCCCC1	-29%	0%	2%	13%	-7%	57
CCN(CC)CCNC(=S)Nc1ccc2nc(N3CCN(C)CC3)cc(C)c2c1	16µM*	2%	-20%	?	26µM*	-51*
O=C(C[C@@H]1C=C[C@H](NC(=O)Cc2ccccn2)[C@@H](CO)O1)NCCc1ccccc1	1%	·	18%	20%	19%	-98*
O=c1[nH]c(C2CCN(S(=O)(=O)c3ccccc3)CC2)nc2c1nnn2Cc1cccc(Cl)c1	-16%	9%	?	?	2%	-27
O=C1c2ccccc2C(=O)N1CCSc1nc2ccccc2c(=O)n1CCCN1CCOCC1	-23%	7%	7%	2%	8%	?
COc1ccccc1CN1CCCC(CN(CCN(C)C)C(=O)C2CCCC2)C1 (stereo not drawn)	1%	-5%	-19%	1%	-2%	-52*
Cc1cc(SCC(=O)N/N=C/c2ccc(O)c(O)c2)c(C)cc1Br	16µM*	0%	?	-28%	21µM*	51
CC(C)Oc1ccc(F)cc1-c1cc(C(=O)NCc2ccc(F)cc2)[nH]n1	?	·	0%	-24%	26µM*	-8
Cc1ncc(CN2CCCC(C(=O)Nc3ccc(-c4cccc(F)c4)cc3)C2)n1C (stereo not drawn)	?	-20%	?	?	23µM*	?
COc1ccc(NC(=O)C(c2ccc(OC)cc2)n2c(=O)c(-c3cc4ccccc4[nH]3)nc3ccccc32)cc1 (stereo not drawn)	13µM*	·	-22%	?	16µM*	2
COc1ccc(-c2csc3nc(C)nc(N4CCN(c5ccc(C(C)=O)cc5)CC4)c23)cc1OC	?	13µM*	-2%	-7%	-11%	?
O=c1c(-c2ccc(F)cc2)nc2cnc(N3CCOCC3)nc2n1CCc1ccccc1	-2%	·	·	·	18%	·
COc1ccc(S(=O)(=O)N2CCC(C(=O)Nc3nccs3)CC2)cc1	-24%	?	-2%	3%	-8%	9
Cc1nn(-c2ccccc2)nc1C(=O)Nc1nnc(C(F)(F)F)s1	?	15µM*	-4%	-24%	?	·

Screening results deposited in PubChem BioAssay by National Center for Advancing Translational Sciences (NCATS).
